Rab9 promoter act – qHTS Assay for Rab9 Promoter Activators | Huh7 Rab9 promoter-luciferase reporter, luminescence, 24 h | Potency, µM (top dose mostly 9.22 µM), without a hit: at the highest dose activation, negative = inhibition, most hits filed as activators | hit rate 2.8% among 320,000 | AID 485297, 2010; also: % of control where 0% means no effect; nearly all actives have a fitted effect of over 60% in size
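Luminescence read-out: Huh7 cells stably expressing Rab9-luciferase, treated 24 h with compound at 37 °C, then lysed with luciferase reagent for 10 min at ambient before reading.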
ELG1 genotoxic – qHTS screen for small molecules that induce genotoxicity in human embryonic kidney (HEK293T) cells expressing luciferase-tagged ELG1; HEK293T ELG1-luciferase reporter, luminescence, 16 h; Potency, µM (series often up to 46 µM), inactives show top-dose activity change, positive = activation, hits mostly activators; hit rate 1.3% among 330,000; also: % of control where 0% means no effect; nearly all actives have a fitted effect of over 60% in size
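HEK293T cells expressing luciferase-tagged ELG1 were exposed to compound or DMSO vehicle for 16 hr at 37 °C and 5% CO2. Luciferase activity was then measured with ONE-Glo after 30 min at room temperature.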
SMN2 splice up – qHTS Assay for Enhancers of SMN2 Splice Variant Expression. HEK293 SMN2-luciferase splicing reporter, luminescence, 30-36 h. Potency, µM (top dose mostly 46.1 µM), for inactives: top-dose activity change, positive = activation, hits mostly activators. hit rate 2.8% among 210,000. AID 1458, 2008; also: % of control where 0% means no effect; nearly all actives have a fitted effect of over 55% in size
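HEK293 cells carry an SMN2 minigene-luciferase reporter in which exon 7 inclusion puts luciferase in frame. Cells were seeded at 2000 cells/well, attached for 10-12 hours, then exposed to compounds for 30-36 hours at 37C before ONE-Glo luminescence.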
KinaseGlo FLuc – Counterscreen for Luciferase (Kinase-Glo TM) Inhibition; Luciferin 4-monooxygenase (Photuris pensylvanica), Q27757; Kinase-Glo luciferase, ATP luminescence, 8 min; Potency, µM (series often up to 38.3 µM), for inactives: top-dose activity change, negative = inhibition, actives largely listed as inhibitors; hit rate 0.28% among 200,000; AID 1379, 2008; also: % is scaled to controls: 0 for no effect and ±100 for the full control effect; nearly all actives have a fitted effect of over 60% in size
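Substrate mix (final 50 mM imidazole pH 7.2, 50 mM KCl, 7 mM MgCl2, 10 uM ATP, 0.01% Tween 20, 0.05% BSA) plus pin-tool compound, then Kinase-Glo detection mix; 8 min ambient, luminescence read.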
NPC1 promoter act – qHTS Assay for NPC1 Promoter Activators; Huh7 NPC1 promoter luciferase reporter, 24 h; Potency, µM (series often up to 9.22 µM), for the others: at the highest dose activation, usual class: activators; hit rate 2.4% among 320,000; also: % of control where 0% means no effect; nearly all actives have a fitted effect of over 60% in size
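Stably transfected Huh7 (NPC1 promoter→luciferase), 1500 cells/well in Opti-MEM + 10% FBS, 2 h settle, then compound 24 h at 37 °C. Luminescence after 10 min with Amplite reagent.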
FLuc modulator – qHTS profiling assay for firefly luciferase inhibitor/activator using purifed enzyme and Km concentrations of substrates (counterscreen for miR-21 project) | Luciferin 4-monooxygenase (Photinus pyralis), P08659 | purified FLuc, Km substrates, luminescence inhibition | Potency, µM (titrated, usually from 57.5 µM), for inactives: at the highest dose activity change, negative = inhibition, most hits filed as inhibitors | hit rate 6.9% among 360,000 | AID 588342, 2011;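 also: plate controls were vehicle for no effect and reference inhibitor for full effect; nearly all actives have a fitted effect of over 55% in size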
Target sequence (P08659 whole entry, looked up): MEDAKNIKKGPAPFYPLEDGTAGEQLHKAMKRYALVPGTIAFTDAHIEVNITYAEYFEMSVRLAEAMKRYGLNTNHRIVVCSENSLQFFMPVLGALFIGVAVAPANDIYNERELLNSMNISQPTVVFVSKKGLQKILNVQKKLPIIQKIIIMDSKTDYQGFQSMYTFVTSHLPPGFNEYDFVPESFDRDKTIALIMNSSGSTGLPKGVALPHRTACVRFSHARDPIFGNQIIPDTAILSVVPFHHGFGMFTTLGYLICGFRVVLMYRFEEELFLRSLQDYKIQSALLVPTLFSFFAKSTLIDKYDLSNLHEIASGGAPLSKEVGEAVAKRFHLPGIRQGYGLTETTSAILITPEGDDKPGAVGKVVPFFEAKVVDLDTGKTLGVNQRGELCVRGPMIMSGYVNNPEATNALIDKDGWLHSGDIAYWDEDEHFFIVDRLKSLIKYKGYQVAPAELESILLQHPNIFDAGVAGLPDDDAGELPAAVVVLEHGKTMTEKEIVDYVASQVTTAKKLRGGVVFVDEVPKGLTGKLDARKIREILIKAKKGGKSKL
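Purified P. pyralis luciferase (10nM final) with 10uM D-luciferin and 10uM ATP (Km levels) in 50mM Tris acetate pH 7.5, 10mM Mg acetate, 0.01% Tween-20, 0.05% BSA; qHTS 6-point titration, ~60 µM downward; luminescence read.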
Active calls of the source: *; ? = inconclusive; / = not tested or not shown; [ ] = remark or other dose. The list is not random: actives were taken first. Their share in the collection is about 7.4%. Calls follow the shape of the dose curve; as a rule, active = well fitted curve in the direction sought with a large enough effect; inconclusive = small, poorly fitted or top-dose-only effect, or another doubt; inactive = no such curve, though single readings can be large; an effect the other way counts as inactive or inconclusive. Potency is read from the fitted curve at half-maximal effect.

SMILES	Rab9 promoter act	ELG1 genotoxic	SMN2 splice up	KinaseGlo FLuc	NPC1 promoter act	FLuc modulator
CC(=O)c1ccc(OCc2cc(C(=O)N(C)Cc3nc4c(C)cccc4[nH]3)no2)cc1	-5%	-9%	/	/	-10%	0%
Clc1ccc(-c2cnc3n2CCC3)cc1	?	12%	-2%	-2%	22%	13µM*
O=c1c(C=NCCN2CCNCC2)c(-c2ccccc2)[nH]n1-c1ccc([N+](=O)[O-])cc1	?	13%	/	-5%	?	?
Cc1csc(SCC(=O)c2cc(C)n(Cc3cccs3)c2C)n1	0.32µM*	?	-62%	-2%	?	0.17µM*
CSc1nnc2c(n1)c(C)nn2-c1cccc(C)c1	-5%	1%	14%	-3%	3%	13µM*
CC1CCC(NC(=O)CNC(=O)c2cccs2)CC1 (stereo unspecified)	4µM*	?	/	/	?	?
Cc1ccc(C)c(NC(=O)Cn2c(=O)n(Cc3ccc4c(c3)OCO4)c(=O)c3oc4ccccc4c32)c1	/	/	/	/	/	-1%
COc1ccc(CSc2nc3ccncc3n2CC(=O)Nc2cc(C)cc(C)c2)cc1	/	/	?	/	/	2.4µM*
COc1ccc(NC(=O)c2cccc(N3C(=O)c4cccc([N+](=O)[O-])c4C3=O)c2)cc1	13%	12%	/	/	-3%	8.5µM*
CC(=O)c1cccc(NS(=O)(=O)c2ccc(N/C=C\C(=O)c3ccc(C)cc3)cc2)c1	-4%	2%	-23%	-2%	-13%	5%
Cn1cccc1/C=N/NC(=O)c1cc(-c2cccs2)nc2ccccc12	-9%	-5%	0%	3%	-16%	13µM*
O=C(NCc1ccc(Cl)cc1)c1cccc(NC(=O)c2ccccc2)c1	-1%	-12%	-47%	-2%	-4%	-16%
CC(C)[C@@H](C(=O)O)N1C(=O)c2ccccc2C1=O	/	/	-11%[9.22 µM]	-7%[7.66 µM]	/	/
COc1cccc(OCc2nc3ccccc3n2CCOc2cccc(C)c2)c1	/	/	12%	/	/	-18%
COc1cccc(CNc2ncnc3c2nnn3C)c1	/	/	/	/	/	-6%
CCc1ccc(C(=O)c2cn(CC(=O)Nc3cc(OC)ccc3OC)c3nc(C)ccc3c2=O)cc1	/	/	/	/	/	-6%
Cc1cc(Cl)ccc1NS(=O)(=O)c1c(C(=O)N2CCCCCC2)c(C)n(C)c1C	/	/	/	/	/	-13%
Nc1cccc(-c2cnc3ccccc3n2)c1	?	9.2µM*	/	/	2.5µM*	7.6µM*
O=C(Nc1cccc(Cl)c1)c1cc(-c2ccco2)on1	-2%	4%	/	/	2%	2.7µM*
CCCCSCCCNC(=O)CN1C(=O)COc2ccc(S(=O)(=O)N3CCC(C)CC3)cc21	/	/	-5%	/	/	-7%
Nc1nc2ccccc2n1C(=O)c1ccccc1	0.35µM*	0.65µM*	1.6µM*	11µM*	?	0.76µM*
CC(C)(C)OC(=O)N1CCC(c2c(C(=O)NCCN3CCOCC3)cnn2-c2ccc(F)cc2)CC1	/	/	/	/	/	-3%
O=C(Nc1ccc(Cl)cn1)c1cc2ccccc2o1	1.8µM*	0.82µM*	7.9µM*	-9%	3.5µM*	1.9µM*
Cc1ccc(/C=N/NC(=O)c2cccc(S(=O)(=O)Nc3ccccc3Cl)c2)s1	0%	-2%	/	/	-3%	?
Cc1ccc(NC(=O)Cn2cc(S(=O)(=O)c3ccc(C)cc3)c(=O)c3cc4c(cc32)OCO4)cc1	/	/	4%	/	/	-6%
SMILES	Rab9 promoter act	ELG1 genotoxic	SMN2 splice up	KinaseGlo FLuc	NPC1 promoter act	FLuc modulator
CC1CCN(C(=O)CCCC(=O)N2CCC(C)CC2)CC1	18%	0%	/	/	?	9.5µM*
Cc1cnc(NC(=O)C2CCCO2)s1 (stereo unspecified)	14%	-1%	-3%	2%	-7%	2%
CCc1c(C)nc2c(-c3ccccc3)c(-c3ccccc3)[nH]n2c1=O	1%	1%	/	/	-2%	1%
CCc1ccc(NC(=O)C2CCN(S(=O)(=O)c3c(C)noc3/C=C/c3cccs3)CC2)cc1	/	/	-3%	/	/	-3%
O=C(N/C(=C/c1ccccc1)C(=O)N1CCCCC1)c1ccccc1	2.8µM*	18µM*	/	/	3.5µM*	7.6µM*
Cc1ccc(-c2noc(CCC(=O)NCC3CCCO3)n2)cc1 (stereo unspecified)	2%	-1%	-12%	-4%	-1%	-13%
COc1cc2c(cc1O)CCC1C2CC[C@@]2(C)C1CC[C@@H]2O (stereo partly specified)	/	/	/	2%	/	/
COCn1c(-c2ccc(OC)c(OC)c2)nc2ccccc21	3.5µM*	?	20%	-12%	?	11µM*
O=C(Nc1ccccc1)c1ccc(S(=O)(=O)Nc2cccc(O)c2)cc1	-4%	-9%	/	/	-1%	0%
Cn1cc(-c2nc3cnc(Oc4cccc(Cl)c4)nc3n(CCC#N)c2=O)c2ccccc21	/	/	7%	-1%	/	/
C/C(=N\NC(=O)c1cc(-c2ccc(C)s2)nc2ccccc12)c1cccnc1	?	13%	/	/	?	0.95µM*
Brc1cccc(-c2nc(-c3ccncc3)no2)c1	5µM*	?	27%	-6%	3.2µM*	7.6µM*
CCOC(=O)c1c(C)[nH]c(N=Nc2ccccc2Cl)c1C	?	?	/	/	?	12µM*
COc1ccc(-c2nn(-c3ccc(C)c(Cl)c3)c3c2cnc2cc(OC)c(OC)cc23)cc1	/	/	/	/	/	0%
COC(=O)c1ccc(CSc2nc(-c3ccccc3)cs2)o1	12%	12%	2%	-3%	12%	8.5µM*
COc1ccc(NC(=O)Nc2cccc([N+](=O)[O-])c2)cc1Cl	16%	-2%	-7%	6%	1%	21µM*
O=C(c1ccccc1)n1ccn(-c2ccccc2)c1=S	-2%	0%	-13%	-3%	1%	-12%
COc1cc(Cl)c(C)cc1NC(=O)c1ccc2c(Cl)c3c(nc2c1)CCC3	/	/	?	/	/	-5%
COC(=O)[C@@]1(Cc2ccc(F)cc2)[C@H]2c3cc(C(=O)N4CCCC4)n(CCN4CNCC4=O)c3C[C@H]2CN1C(=O)c1ccccc1	/	/	4%	-1%	/	/
CC(/C=N/NC(=O)Cc1cccn1C)=C\c1ccccc1	28%	15%	13%	13%	17%	11µM*
CCOC(=O)c1cnn(-c2ccc(C(F)(F)F)cn2)c1N	?	?	?	-5%	?	11µM*
COc1ccccc1N1CCN(/N=C/c2ccc(C(=O)O)cc2)CC1	0.71µM*	?	/	/	1µM*	2.7µM*
NS(=O)(=O)c1ccc(NC(=O)c2ccc(-c3ccccc3)cc2)cc1	-4%	10%	17%	3%	-3%	-1%
CN1CCN(c2ccc(NC(=O)c3sc4ccccc4c3Cl)cc2)CC1	1µM*	?	3%	1%	2.5µM*	1.9µM*
c1ccc(Cc2nnc(-c3ccccc3)o2)cc1	?	3.3µM*	?	-6%	?	24µM*

Screening data deposited in PubChem by National Center for Advancing Translational Sciences (NCATS).
